Screening data (PubChem)
TDP1 cell CPT = qHTS for Inhibitors of human tyrosyl-DNA phosphodiesterase 1 (TDP1): qHTS in cells in presence of CPT. chicken DT40 Tdp1-/-;hTDP1 cells + 20 nM CPT, ATP luminescence, 48 h. Potency, µM (top dose mostly 46.2 µM), for inactives: at the highest dose activity change, negative = growth inhibition, most hits filed as inhibitors. hit rate 12% among 420,000; note: potency is the fitted concentration of half-maximal effect; % is set by controls: 0 for no effect and ±100 for the full control effect; nearly all actives have a fitted effect of over 55% in size
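Cell growth measured by CellTiter-Glo luminescence after a minimum 48 h, 37 C compound exposure with 20 nM CPT in Tdp1-knockout DT40 cells stably expressing hTDP1, seeded 400/well; qHTS titration format.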
HepG2 viability = qHTS for Inhibitors of TGF-b: Cytotox Counterscreen. HepG2 CAGA-GFP viability, ATP luminescence, 18 h. Potency, µM (series often up to 46.1 µM), for inactives: top-dose activity change, negative = cytotoxicity, hits mostly cytotoxic. hit rate 0.76% among 410,000. AID 588856, 2011; note: potency is the fitted concentration of half-maximal effect
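HepG2 CAGA-GFP cells (1000/well, DMEM with 1% FBS) received compound, then TGF-beta at 500 pg/mL final, and were incubated 18 hours at 37 degrees C. Viability was read by CellTiter-Glo luminescence. Media-only wells were set as complete cell-killing and DMSO as no toxicity.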
TDP1 block = qHTS Assay for Inhibitors of Tyrosyl-DNA Phosphodiesterase (TDP1); Tyrosyl-DNA phosphodiesterase 1 (Homo sapiens), Q9NUW8; recombinant TDP1, AlphaScreen DNA substrate cleavage; Potency, µM (highest dose often 130 µM), for the others: top-dose activity change, negative = inhibition, most hits filed as inhibitors; hit rate 0.28% among 350,000; note: potency is the fitted concentration of half-maximal effect; % is set by controls: 0 for no effect and ±100 for the full control effect; nearly all actives have a fitted effect of over 40% in size
Target sequence (Q9NUW8 whole entry, looked up): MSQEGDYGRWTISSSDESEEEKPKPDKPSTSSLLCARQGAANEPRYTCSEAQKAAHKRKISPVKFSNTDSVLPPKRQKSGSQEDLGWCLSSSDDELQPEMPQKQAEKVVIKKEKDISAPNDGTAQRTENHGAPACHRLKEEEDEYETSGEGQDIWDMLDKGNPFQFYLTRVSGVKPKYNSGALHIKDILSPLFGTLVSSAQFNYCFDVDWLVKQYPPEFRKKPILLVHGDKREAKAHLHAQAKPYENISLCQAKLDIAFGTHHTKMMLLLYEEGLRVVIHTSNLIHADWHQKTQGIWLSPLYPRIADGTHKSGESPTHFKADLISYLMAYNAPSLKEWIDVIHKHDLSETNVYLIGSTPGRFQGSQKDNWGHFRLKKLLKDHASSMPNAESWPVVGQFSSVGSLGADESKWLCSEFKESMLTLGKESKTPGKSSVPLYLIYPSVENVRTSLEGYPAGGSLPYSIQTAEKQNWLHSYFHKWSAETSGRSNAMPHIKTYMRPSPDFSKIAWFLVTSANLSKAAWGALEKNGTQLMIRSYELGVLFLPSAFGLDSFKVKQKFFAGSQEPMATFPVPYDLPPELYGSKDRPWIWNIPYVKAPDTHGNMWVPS
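Signal: AlphaScreen proximity between streptavidin donor and anti-FITC acceptor beads on intact substrate. Reaction: Tdp1 1 nM, substrate 15 nM final, 5 min RT after 15 min compound preincubation.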
DT40 TDP1 no CPT = qHTS for Inhibitors of human tyrosyl-DNA phosphodiesterase 1 (TDP1): qHTS in cells in absence of CPT. DT40 Tdp1-/- hTDP1 cells, no CPT, ATP luminescence, 48 h. hit rate 15% among 420,000. Potency, µM (doses to about 46.2 µM), for inactives: at the highest dose activity change, negative = growth inhibition, actives largely listed as inhibitors; note: potency is the fitted concentration of half-maximal effect; % is set by controls: 0 for no effect and ±100 for the full control effect; nearly all actives have a fitted effect of over 55% in size
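Chicken DT40 Tdp1-/- cells complemented with human TDP1, screened without camptothecin (DMSO vehicle only), 400 cells/well. Compounds pin-transferred, cells incubated at 37 °C for at least 48 hr. Growth read as ATP-dependent luminescence (CellTiter-Glo, 30 min at RT).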
IL1B secr inh = qHTS for Inhibitors of Inflammasome Signaling: IL-1-beta AlphaLISA Primary Screen | THP-1 LPS/ATP IL-1B secretion, AlphaLISA, 16 h; hits give low values | activity change, % at 57.5 µM | hit rate 4.7% among 360,000 | AID 743279, 2014; in the data active = activity change below about -50%; inconclusive = mostly about -30% to -49%; note: % is set by controls: 0 for no effect and ±100 for the full control effect
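Secreted IL-1B measured by AlphaLISA bead assay after 16 h compound exposure of THP-1 cells; compounds (final up to 57.5 uM) added 1 h before LPS (250 ng/mL) and ATP (1.25 mM) stimulation; lower signal means less secretion.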
TGFb inhibitor = qHTS for Inhibitors of TGF-b. hit rate 1.2% among 410,000. AID 588855, 2011. HepG2 CAGA-GFP TGF-b/SMAD3 reporter, GFP fluorescence, 18 h; TGF-beta stimulated, 500 pg/mL final. Potency, µM (series often up to 46.1 µM), for inactives: top-dose activity, negative = inhibition, hits mostly inhibitors; note: potency is the fitted concentration of half-maximal effect; % is set by controls: 0 for no effect and ±100 for the full control effect; nearly all actives have a fitted effect of over 65% in size
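Inhibition of TGF-beta-driven CAGA-GFP reporter expression in HEPG2 cells is measured by cellular GFP fluorescence after 18 h stimulation with 500 pg/mL recombinant TGF-beta in 1% FBS medium at 37 degrees C.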
The depositor's hits bear a star; [ ] = dose if it differs, or a comment. A selection: hits, their analogues and other compounds. The true share with any hit is near 19%. Unless noted, calls come from the whole dose curve; as a rule, active = well fitted curve in the direction sought with a large enough effect; inconclusive = small, poorly fitted or top-dose-only effect, or another doubt; inactive = no such curve, though single readings can be large; an effect the other way counts as inactive or inconclusive.

O=C(Nc1ccc2oc(=O)ccc2c1)c1ccc(-c2cccc(Cl)c2)o1 was read as TDP1 cell CPT 8.2µM*, HepG2 viability 3.7%, DT40 TDP1 no CPT inconclusive, IL1B secr inh -26.8 and TGFb inhibitor -0.9%.
`N#Cc1c(-c2ccc(Cl)cc2)cc(-c2ccccc2)nc1SCC(=O)O` gave TDP1 cell CPT 18.4µM*, HepG2 viability -67.5%, DT40 TDP1 no CPT inconclusive, IL1B secr inh 22.1 and TGFb inhibitor inconclusive.
Screening CCCCCNC(=O)C(c1ccc(C#N)cc1)n1c(=O)c(-c2ccco2)nc2ccccc21 (stereo unspecified) returned TDP1 cell CPT inconclusive, DT40 TDP1 no CPT inconclusive and IL1B secr inh -2.6.
For CC(=O)c1ccc(NC(=O)c2ccc([N+](=O)[O-])o2)cc1 the results were TDP1 cell CPT 2.06µM*, HepG2 viability 15.8µM*, TDP1 block 4.2%, DT40 TDP1 no CPT 1.84µM*, IL1B secr inh -97.5* and TGFb inhibitor 12.6µM*.
For CCOC(=O)c1ccc2c(c1)sc1nc(-c3ccc(OCC)cc3)cn12 the results were TDP1 cell CPT inconclusive, HepG2 viability 8.7%, TDP1 block -3.9%, DT40 TDP1 no CPT inconclusive and TGFb inhibitor -1.2%.
CCOCCCNC(=O)C1CCCN(S(=O)(=O)c2ccc(-n3cnnn3)cc2)C1 (stereo unspecified) was read as TDP1 cell CPT 0.2%, HepG2 viability 30.1%, DT40 TDP1 no CPT -4.6%, IL1B secr inh 9.2 and TGFb inhibitor 29.3%.
Screening O=C(N[C@@H](CO)[C@@H](O)c1ccc([N+](=O)[O-])cc1)C(Cl)Cl returned TDP1 block -0.4%[56.1 µM].
For Cc1cc(C(F)(F)F)nc(SCC(=O)c2cccc([N+](=O)[O-])c2)n1 the results were TDP1 cell CPT -29.3%, HepG2 viability -38.2%, TDP1 block 4.3%, DT40 TDP1 no CPT -21.4%, IL1B secr inh -6.5 and TGFb inhibitor 19.3%.
For CCCCNC(=S)N(C)/N=C/c1c(C)[nH]c2ccccc12 the results were TDP1 cell CPT -5.9%, HepG2 viability -33.2%, TDP1 block 3.4%, DT40 TDP1 no CPT -27.7%, IL1B secr inh 32.1 and TGFb inhibitor inconclusive.
`COc1ccc(C(=S)N2CCN(c3ccccc3Cl)CC2)cc1OC` gave TDP1 cell CPT inconclusive, HepG2 viability 0.2%, TDP1 block 5.6%, DT40 TDP1 no CPT 16.4µM*, IL1B secr inh 0.0 and TGFb inhibitor 1.0%.
Screening COc1cccc(Nc2ncc3nc(CCc4ccccc4)c(=O)n(CCC#N)c3n2)c1 returned TDP1 cell CPT 4.0% and DT40 TDP1 no CPT -12.9%.
`Cc1c(C(=O)N2CCOCC2)c(S(=O)(=O)Nc2ccc(C(C)C)cc2)c(C)n1C` gave TDP1 cell CPT 13µM*, HepG2 viability -10.7%, TDP1 block 5.3%, DT40 TDP1 no CPT inconclusive, IL1B secr inh 41.7 and TGFb inhibitor -4.8%.
For Cc1ccc(-n2nnnc2SCC(=O)NCC2(N3CCOCC3)CCCCC2)c(C)c1 the results were TDP1 cell CPT inconclusive, HepG2 viability 0.6%, TDP1 block 0.6%, DT40 TDP1 no CPT 16.4µM*, IL1B secr inh -12.5 and TGFb inhibitor -11.4%.
For O=C(Nc1cccc(F)c1)C1CCCN(C(=O)c2ccc(Cl)cc2)C1 (stereo unspecified) the results were TDP1 cell CPT 20.6µM*, HepG2 viability -21.2%, TDP1 block 0.8%, DT40 TDP1 no CPT 18.4µM*, IL1B secr inh -8.0 and TGFb inhibitor inconclusive.
Screening CCN(CC)C(=O)Cn1cc(C(=O)C(=O)NCCCN2CCCCC2)c2ccccc21 returned TDP1 cell CPT -2.3%, HepG2 viability 0.0%, TDP1 block 2.7%, DT40 TDP1 no CPT 2.9%, IL1B secr inh inactive and TGFb inhibitor -3.1%.
`CCOC(=O)C1=C(CN2CCN(c3ccccc3)CC2)NC(=O)NC1c1ccc(C)cc1` (stereo unspecified) gave TDP1 cell CPT 25.9µM*, HepG2 viability -22.9%, TDP1 block 4.7%, DT40 TDP1 no CPT inconclusive and TGFb inhibitor inconclusive.
For CN(C)CCCn1cnc2c1c(=O)[nH]c(=O)n2Cc1ccccc1 the results were TDP1 cell CPT 4.4%, HepG2 viability -5.0%, DT40 TDP1 no CPT 0.3%, IL1B secr inh -1.3 and TGFb inhibitor 9.9%.
`COc1ccc(N/C(=C/[N+](=O)[O-])SC)cc1` gave TDP1 cell CPT 5.4%, HepG2 viability -2.3%, TDP1 block -1.6%, DT40 TDP1 no CPT -10.3%, IL1B secr inh -56.9* and TGFb inhibitor 2.3%.
Screening O=C(CNC(=S)N(Cc1ccccc1)Cc1ccccc1F)NCCc1ccccc1 returned TDP1 cell CPT -24.4%, HepG2 viability -20.8%, TDP1 block 0.0%, DT40 TDP1 no CPT inconclusive, IL1B secr inh -18.3 and TGFb inhibitor -17.2%.
Screening Cc1c(Cc2ccccc2)c(=O)oc2cc(OCC(=O)N3CCC(C(=O)O)CC3)ccc12 returned TDP1 cell CPT -0.2%, HepG2 viability -22.8%, DT40 TDP1 no CPT 2.6%, IL1B secr inh -7.3 and TGFb inhibitor 5.6%.
For C[C@@]12C(=O)N(c3cccc(F)c3)C(=O)N1[C@@H]1c3ccccc3OC[C@@H]1[C@H]2c1ccccc1 the results were TDP1 cell CPT inconclusive, HepG2 viability -16.4%, TDP1 block 0.1%, DT40 TDP1 no CPT 14.6µM*, IL1B secr inh -8.0 and TGFb inhibitor -11.9%.
For CNC(=O)NC(=O)CSc1ccc(S(=O)(=O)N(C)C2CCCCC2)cn1 the results were TDP1 cell CPT -9.9%, HepG2 viability 0.0%, TDP1 block 6.0%, DT40 TDP1 no CPT inconclusive, IL1B secr inh 20.6 and TGFb inhibitor 11.6%.
